The values that follow come from PubChem BioAssay (NCATS).

The nature of experiment [1]: qHTS assay for measurement of the activity of small molecule inhibitors on Zika virus induced Caspase-3 activity in human iPSC derived neural progenitor cells (hNPCs) (AID 1224857). Further: nearly all actives have a fitted effect of over 65% in size. The essentials:
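Values are percent inhibition of virus-induced caspase-3/7 signal, scaled between uninfected cells and ZIKV-infected cells. Infection used 2 FFU/cell for 6 h after 1 h compound exposure.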
For orientation: qHTS replaces the single test concentration by a dilution series.

Experiment [2] is described as follows: qHTS assay for measurement of the activity of small molecule inhibitors on Zika virus induced Caspase-3 activity in human astrocytoma cells (AID 1224859). The essentials:
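Compound added 1 h pre-infection; ZIKV 2 FFU/cell on SNB-19 cells, 6 h, 37 C/5% CO2. Caspase-Glo 3/7 luminescence; values as % inhibition of ZIKV-induced caspase activity.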

Structures are written as SMILES. Inconclusive results are not listed. Calls of active or inactive are those of the source. The call rests on the fitted dose curve; in most records, active means well fitted inhibition curve with a large enough effect; inconclusive means small, poorly fitted or top-dose-only effect; inactive means no such curve, though single readings can be large or run the other way.

On to `O=C(O)[C@H](O)c1ccccc1`, for which the outcome in experiment [1] and in experiment [2] was inactive.
For `CC(C)(O)c1ccccc1CC[C@@H](SCC1(CC(=O)O)CC1)c1cccc(/C=C/c2ccc3ccc(Cl)cc3n2)c1`, the call in experiment [1] and in experiment [2] was inactive.
Consider `CCCCCCCCCCCCCCCCCCOCC(O)CO` (stereo not drawn), for which the outcome in experiment [1] and in experiment [2] was inactive.
On to `Cc1cc(O)cc2c1O[C@](C)(CCC[C@H](C)CCC[C@H](C)CCCC(C)C)CC2`, for which the result in experiment [1] and in experiment [2] was inactive.
Regarding `CC(COc1ccccc1)NC(C)C(O)c1ccc(O)cc1` (stereo not drawn), the call in experiment [1] and in experiment [2] was inactive.
Turning to `CN1CCN(C2Cc3ccccc3Sc3ccc(Cl)cc32)CC1` (stereo not drawn), the result in experiment [1] and in experiment [2] was inactive.
As to `CCCn1cnc2c1c(=O)n(CCCCC(C)=O)c(=O)n2C`, the compound was classed as inactive in experiment [1] and in experiment [2].
Take `CCN(CC)C(=O)Nc1ccc(OCC(O)CNC(C)(C)C)c(C(C)=O)c1` (stereo not drawn): the compound was called inactive in experiment [1] and in experiment [2].
Turning to `COc1ccc2c(c1)C(=O)N(CCc1ccc(S(=O)(=O)NC(=O)NC3CCCCC3)cc1)C(=O)C2(C)C`, the call in experiment [1] and in experiment [2] was inactive.
With `CC(C)(C)C(=O)C(Oc1ccc(Cl)cc1)n1ccnc1` (stereo not drawn), the call in experiment [1] and in experiment [2] was inactive.
Take `Cc1c(Cl)cccc1Nc1ccccc1C(=O)O`: the call in experiment [1] and in experiment [2] was inactive.
As for `CC1CC(OC(=O)C(O)c2ccccc2)CC(C)(C)N1C` (stereo not drawn), the result in experiment [1] and in experiment [2] was inactive.
As to `NS(=O)(=O)c1cc2c(cc1Cl)NC(CSCc1ccccc1)=NS2(=O)=O`, the outcome in experiment [1] and in experiment [2] was inactive.
As to `OC[C@H]1O[C@@H](O[C@@H]2[C@@H](CO)O[C@](O)(CO)[C@H]2O)[C@H](O)[C@@H](O)[C@H]1O`, the result in experiment [1] and in experiment [2] was inactive.
In the case of `OCC(O)CN1CCN(c2ccccc2)CC1` (stereo not drawn), the compound was called inactive in experiment [1] and in experiment [2].
Take `CC(C)NC[C@H](O)c1ccc(O)c(O)c1`: the call in experiment [1] and in experiment [2] was inactive.
In the case of `CNCCC(Oc1ccc(C(F)(F)F)cc1)c1ccccc1` (stereo not drawn), the result in experiment [1] and in experiment [2] was inactive.
Turning to `CC(=O)OCC(=O)[C@@]1(O)CC[C@H]2[C@@H]3CCC4=CC(=O)CC[C@]4(C)[C@H]3C(=O)C[C@@]21C`, the call in experiment [1] and in experiment [2] was inactive.
For the compound `CC(=O)NC(Cc1ccccc1)C(=O)O` (stereo not drawn), the compound was classed as inactive in experiment [1] and in experiment [2].
For `Cc1ncc([N+](=O)[O-])n1CC(O)CCl` (stereo not drawn), the call in experiment [1] and in experiment [2] was inactive.
For `COCCOC(=O)C1=C(C)NC(C)=C(C(=O)OC/C=C/c2ccccc2)C1c1cccc([N+](=O)[O-])c1` (stereo not drawn), the compound was classed as inactive in experiment [1] and in experiment [2].
Regarding `OCc1cc(C(O)CNCCCCCCOCCCCc2ccccc2)ccc1O` (stereo not drawn), the outcome in experiment [1] and in experiment [2] was inactive.
Consider `CCOc1ccc2ccccc2c1C(=O)N[C@@H]1C(=O)N2[C@@H]1SC(C)(C)[C@@H]2C(=O)O`, for which the compound was classed as inactive in experiment [1] and in experiment [2].
In the case of `CCCCCCCCCCCCCCCC(=O)NCCO`, the compound was classed as inactive in experiment [1] and in experiment [2].
Regarding `CCN(CC)C(C)CN1c2ccccc2Sc2ccccc21` (stereo not drawn), the call in experiment [1] and in experiment [2] was inactive.
Turning to `Cc1cc(C(C#N)c2ccc(Cl)cc2)c(Cl)cc1NC(=O)c1cc(I)cc(I)c1O` (stereo not drawn), the outcome in experiment [1] and in experiment [2] was inactive.
`COc1ccc2cc1Oc1ccc(cc1)C[C@H]1c3c(cc4c(c3Oc3cc5c(cc3OC)CCN(C)[C@@H]5C2)OCO4)CCN1C`: the compound was called inactive in experiment [1] and in experiment [2].
In the case of `CC(=O)CCC(=O)O`, the compound was called inactive in experiment [1] and in experiment [2].
On to `CCC(=O)Nc1ccc(O)cc1`, for which the compound was classed as inactive in experiment [1] and in experiment [2].
With `COC(=O)C1=C(C)NC(C)=C(C(=O)OC)C1c1ccccc1[N+](=O)[O-]`, the compound was classed as inactive in experiment [1] and in experiment [2].
Regarding `C[C@H]1O[C@H](O[C@H]2[C@H](O)[C@@H](O)[C@@H](O[C@H]3[C@H](O)[C@@H](O)[C@H](O)O[C@@H]3CO)O[C@@H]2CO)[C@H](O)[C@@H](O)[C@@H]1N[C@H]1C=C(CO)[C@@H](O)[C@H](O)[C@H]1O`, the outcome in experiment [1] and in experiment [2] was inactive.
For `COc1ccc2[nH]c(S(=O)Cc3ncc(C)c(OC)c3C)nc2n1` (stereo not drawn), the outcome in experiment [1] and in experiment [2] was inactive.
`CC/C=C(\C(=O)N[C@@H]1C(=O)N2C(C(=O)OCOC(=O)C(C)(C)C)=C(COC(N)=O)CS[C@H]12)c1csc(N)n1`: the outcome in experiment [1] and in experiment [2] was inactive.
On to `[O-][n+]1cccc(CO)c1`, for which the compound was called inactive in experiment [1] and in experiment [2].
Consider `C=CCn1c(=O)n([C@@H]2O[C@H](CO)[C@@H](O)[C@H]2O)c2nc(N)[nH]c(=O)c21`, for which the compound was classed as inactive in experiment [1] and in experiment [2].
For the compound `NC1CCN(c2cccc(Cl)n2)CC1`, the outcome in experiment [1] and in experiment [2] was inactive.
On to `CO/N=C(\C(=O)N[C@@H]1C(=O)N2C(C(=O)O)=C(CSc3nc(=O)c(O)nn3C)CS[C@H]12)c1csc(N)n1`, for which the result in experiment [1] and in experiment [2] was inactive.
`CC(=O)c1ccc2c(c1)N(CCCN(C)C)c1ccccc1S2`: the result in experiment [1] and in experiment [2] was inactive.
For `CC(C)c1c(C(=O)Nc2ccccc2)c(-c2ccccc2)c(-c2ccc(F)cc2)n1CC[C@@H](O)C[C@@H](O)CC(=O)O`, the result in experiment [1] and in experiment [2] was inactive.
